Screens from PubChem BioAssay.
The list is not random: actives were taken first. Their share in the collection is about 19%.
HT1080 IDH1KD tx – kills HT-1080 cells with IDH1 knockdown; HT-1080 IDH1 knockdown viability, ATP luminescence, 48 h; Potency, µM (series often up to 46.1 µM), hits mostly cytotoxic; 360,000 tested, 2% active; AID 686971
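% activity derives from luminescence (CellTiter-Glo), normalised to DMSO and no-cell wells. HT-1080-IDH1KD cells, 750/well, had 48 h compound exposure at 37 °C.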
TDP1 cell CPT – DT40-hTDP1 cell growth loss with CPT. chicken DT40 Tdp1-/-;hTDP1 cells + 20 nM CPT, ATP luminescence, 48 h. Potency, µM (series often up to 46.2 µM), actives largely listed as inhibitors. 420,000 tested, 12% active. AID 686979; also: nearly all actives have a fitted effect of over 55% in size
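Chicken DT40 Tdp1-/- cells stably complemented with human TDP1 were seeded at 400 cells/well in medium containing 20 nM camptothecin, exposed to pin-transferred compounds, and grown at 37 °C for at least 48 hr. Viability was read as ATP luminescence.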
IL1B secr inh – inhibitors of inflammasome signaling (IL-1 beta secretion). THP-1 LPS/ATP IL-1B secretion, AlphaLISA, 16 h; hits give low values. activity change, % at 57.5 µM. 360,000 tested, 4.7% active. AID 743279; in the data active = activity change below about -50%; inconclusive = mostly about -30% to -49%
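THP-1 cells pretreated 1 hr with compounds (up to 57.5 uM final), then stimulated with LPS (250 ng/mL final) plus ATP (1.25 mM final); secreted IL-1B measured by AlphaLISA after 16 hr, decreased signal indicating inhibition.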
DT40 TDP1 no CPT – qHTS for Inhibitors of human tyrosyl-DNA phosphodiesterase 1 (TDP1): qHTS in cells in absence of CPT. DT40 Tdp1-/- hTDP1 cells, no CPT, ATP luminescence, 48 h. Potency, µM (highest dose often 46.2 µM), hits mostly inhibitors. 420,000 tested, 15% active. AID 686978, 2013; also: nearly all actives have a fitted effect of over 55% in size
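Growth kinetics read by CellTiter-Glo luminescence after ≥48 hr at 37 °C. Cells: DT40 Tdp1-/- stably carrying human TDP1, 400 per well, compound exposure in the absence of CPT (DMSO vehicle).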
HT1080NT lethal – kills 2HG-producing HT-1080-NT fibrosarcoma cells; HT-1080-NT fibrosarcoma viability, CellTiter-Glo ATP luminescence, 48 h; Potency, µM (series often up to 46.1 µM), actives largely listed as cytotoxic; 360,000 tested, 1.6% active; AID 686970;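 also: NT is the 2HG producing partner of a matched IDH1 knockdown line; nearly all actives have a fitted effect of over 55% in size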
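HT-1080-NT fibrosarcoma cells (2HG-overproducing), 750 cells/well in RPMI with 5% FBS, dosed after 2 h and incubated 48 h at 37C. CellTiter-Glo luminescence normalized to DMSO and no-cell wells; concentration-response curves fitted and classed.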
Hits are given with their value; - = inactive; ? = inconclusive; . = not tested or not shown; ! = not confirmed by another sample; [ ] = dose if it differs, or a comment. Unless noted, calls follow the shape of the dose curve; as a rule, active = well fitted curve in the direction sought with a large enough effect; inconclusive = small, poorly fitted or top-dose-only effect, or another doubt; inactive = no such curve, though single readings can be large; an effect the other way counts as inactive or inconclusive.

SMILES	HT1080 IDH1KD tx	TDP1 cell CPT	IL1B secr inh	DT40 TDP1 no CPT	HT1080NT lethal
CCc1cc(C(=O)N/N=C/c2ccc(OC)cc2)c2ccccc2n1	?	7.31µM	-	3.26µM	?
CCOC(=O)c1sc(NC(=O)C(CC)OC(=O)C(CC(C)C)NC(=O)c2ccccc2)nc1C (stereo not drawn)	-	-	-	-	-
CCOC(=O)N1CCN(C(=O)CCNS(=O)(=O)c2ccc3c(c2)c(=O)n(C)c(=O)n3C)CC1	-	-	-	-	-
Cc1cc(C)c(C)c(S(=O)(=O)Nc2ccccc2C(=O)NCCCN2CCOCC2)c1C	-	?	-	?	-
COCCCNC(=O)COc1cc2c(c3oc(=O)c(C)c(C)c13)CCC(C)(C)O2	-	?	-	2.06µM	-
Cc1cccc(NC(=O)c2cnn(-c3ccc(F)cc3)c2C2CCNCC2)c1C	-	-	-	-	-
O=C(NCc1cccnc1)c1ccc(Cn2cc(C(F)(F)F)ccc2=O)cc1	-	-	-	-	-
Cc1ccc(-c2csc(NCCn3c(C)nc4cc(C(F)(F)F)ccc43)n2)cc1	-	?	-	?	-
O=C(C1=C(O)C(=O)N(c2nc3ccc(Cl)cc3s2)C1c1ccco1)c1ccco1 (stereo not drawn)	-	?	-	2.3µM	-
COc1ccc(-c2nnc(-c3cccs3)o2)cc1OC	-	-	?	-	-
CCOc1ccc(NC(=O)c2ccc(F)c(S(=O)(=O)N3CCCC3)c2)cc1	-	9.2µM	-	12µM	-
COC(=O)C1=NN(C(=O)c2ccccc2)C(C)(O)C1 (stereo not drawn)	?	?	-	23µM	-
CN(c1ccccc1)S(=O)(=O)c1ccc(C(=O)NCc2cccs2)cc1	-	?	-	-	-
O=C1CC(=Nc2ccccc2)NN1c1ccccc1	?	-	-	-	18µM
CCN(c1ccccc1)S(=O)(=O)c1ccc(Cl)c(NC(=O)CSc2nnc(C)s2)c1	-	?	-	?	-
O=C(NCC1CC1)c1onc(CSc2nc3ccccc3[nH]2)c1C(=O)NCC1CC1	-	21µM	-	?	-
COc1ccc(/C=C/C(=O)O)cc1S(=O)(=O)NCc1ccccc1	-	-	-	-	-
COc1ccc(/C=N/NC(=O)CO/N=C(\C)c2cccs2)cc1	-	-	-	-	-
COc1cccc2nc3c(C(=O)NCCN(C)C)cccc3cc12	9.2µM	0.16µM	-97	0.18µM	?
Cc1nc2cnc(N3CCOCC3)nc2n(C2CC2)c1=O	.	-	.	-	.
COc1cccc(-c2nc(CS(=O)(=O)CC(=O)NC3CCCc4ccccc43)c(C)o2)c1 (stereo not drawn)	-	23µM	-	18µM	-
Cc1ccc(C)c(-n2c(C)cc(/C=N/NC(=O)c3c(C)nc4cc(C)ccn34)c2C)c1	?	?	-	20.6µM	-
Cc1cc(Br)cc(C)c1NC(=S)NC(=O)CC(C)C	-	?	-	?	-
COc1ccc(-n2nnnc2-c2cnc(N3CCCC3)nc2C(F)(F)F)cc1	-	8.2µM	-55	9.2µM	-
O=C(/C=C1\NCC2c3ccccc3CCN2C1=O)c1ccccc1 (stereo not drawn)	-	?	-	?	-
SMILES	HT1080 IDH1KD tx	TDP1 cell CPT	IL1B secr inh	DT40 TDP1 no CPT	HT1080NT lethal
COc1ccc(/C=C/c2ccc3ccccc3n2)cc1OC	.	?	.	12.6µM	.
COc1ccc(-c2ccc3[nH]c4c(c3c2)CCN2C[C@@H]([C@H](C)O)[C@@H](N(C)C(=O)Nc3cc(Cl)cc(Cl)c3)C[C@@H]42)cc1	21µM	9.2µM	-	4.6µM	?
CCC(C)Nc1nc(N)c([N+](=O)[O-])c(Nc2ccccc2OC)n1 (stereo not drawn)	21µM	?	-88	?	?
CCCOc1cccc(-c2nn(-c3ccccc3)cc2/C=C(\C#N)C(=O)NCCCn2ccnc2)c1	-	?	-58.2	?	-
Cc1cc(Cl)n2ncc(-c3ccccc3)c2n1	?	?	-99	29µM	18µM
Cc1nc2c(C)cccn2c1/C(O)=C1\C(=O)C(=O)N(CCN(C)C)C1c1ccco1 (stereo not drawn)	-	-	-	-	-
O=C(NCCO)C(F)(F)C(F)(F)C(F)(F)OC(F)(C(=O)NCCO)C(F)(F)F (stereo not drawn)	-	-	-	-	-
OC[C@@H]1CN(Cc2ccc(-c3ccccc3)cc2)C[C@H](n2cnc3c(NC4CC4)ncnc32)O1	?	?	-	?	-
CN(Cc1ccccc1)C(=O)c1ccc2c(c1)N(Cc1ccccc1F)C(=O)c1ccccc1S2(=O)=O	.	?	.	9.2µM	.
COc1cccc(-c2nc(SCC(=O)Nc3ccc4c(c3)OCCO4)c(-c3ccc(C)cc3)[nH]2)c1	.	?	.	23µM	.
CC(=O)N1CCOc2cc(S(=O)(=O)N3CCN(c4ccccc4)CC3)c(Cl)cc21	-	-	-	-	-
ClCc1nc2ccccc2n1Cc1ccccc1	-	10µM	-	7.3µM	-
CCN(c1ccccc1)S(=O)(=O)c1ccc(C(=O)N2CCN(c3ccccc3)CC2)cc1	-	?	-	20.6µM	-
Cc1ccc(C)c(C(=O)OCC(=O)NC(=O)NCc2ccccc2)c1	-	-	-	?	-
COc1ccccc1N(CC(=O)Nc1ccc2c(c1)OCCO2)S(=O)(=O)c1ccc(C)cc1	-	?	-	9.2µM	-
COc1cccc(C(=O)Nc2cccc(-c3cn4c(C)csc4n3)c2)c1OC	.	18µM	.	16µM	.
O=C(c1csnn1)N1CCC[C@@]2(CCN(C(c3ccccc3)c3ccccc3)C2)C1	.	?	.	18.4µM	.
Nc1ccn([C@@H]2O[C@H](C(=O)N3CCCN(Cc4ccccc4F)CC3)[C@@H](O)[C@H]2O)c(=O)n1	-	-	-	-	-
COc1cc(OC)c2c(C)cc(=O)oc2c1	-[9.24 µM]	-	?	-	-
N#C/C(=C/c1ccc(N2CCOCC2)o1)C(=O)NC1CCCCC1	-	?	-	?	-
O=C(O)CSc1nc(C(F)(F)F)cc(=O)n1-c1ccccc1	-	-	-	-	-
CC(C)c1ccc(C(=O)N2CCCN(C(=O)c3ccc(C(C)C)cc3)CC2)cc1	-	-	-	-	-
CSc1nnc(-c2sc3cc(C(F)(F)F)cnc3c2-c2ccccc2)n1C	-[9.24 µM]	4.6µM	-	16µM	?
CCN(CC)CCNCc1cc(Cl)c(OCC(=O)Nc2ccccc2)c(OC)c1	-	?	-	23µM	?
